According to PubChem BioAssay (NCATS):
A number with no mark means an inactive call. Results filed as inconclusive are left out. Active and inactive are the calls of the source. Unless noted, calls follow the shape of the dose curve; as a rule, active = well fitted curve in either direction with a large enough effect (not every such curve was filed as active); inconclusive = small, poorly fitted or top-dose-only effect, or another doubt; inactive = flat fitted curve, though single readings scatter.

Experiments:
[1] = biological target: Lysosomal acid glucosylceramidase (Homo sapiens) (UniProt P04062); assay: Glucocerebrosidase-p2 (AID 348; in the data active = potency below about 10 µM; also: potency is read from the fitted curve at half-maximal effect); settings: purified GBA, blue fluorogenic substrate, 40 min
Procedure, shortened: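 Normal human glucocerebrosidase (0.2 nM) with blue fluorogenic substrate (80 uM final) in citrate/phosphate pH 5.9 with 10mM sodium taurocholate, 0.01% tween-20; 40 min RT, NaOH/glycine stop; fluorescence Ex 365/Em 440; AC50 from a titration from 0.6 nM upwards.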

[2] = AP1 Signaling Pathway (AID 357); settings: ME-180 AP-1-bla reporter, EGF-induced, beta-lactamase ratio, 5 h; at 7.69 µM (top of the series) unless noted;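 also: ME-180 reporter cells stimulated with EGF at its EC50 level; % is scaled to controls: 0 for no effect and ±100 for the full control effect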
Procedure, shortened: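 Beta-lactamase reporter under AP-1 response element, ME-180 background. Stimulus: EC50 EGF. Compound exposure 5 h, 37 °C. Detection: CCF4, 2.5 h RT, 460/530 nm. Values: AC50 from titration.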

[3] = biological target: Cytochrome P450 1A2 (Homo sapiens) (UniProt P05177); assay: p450-cyp1a2 (AID 410; calls by dose curve; also: potency is read from the fitted curve at half-maximal effect;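 as to activity change, negative = inhibition: -100% = full effect of reference inhibitor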); settings: recombinant CYP1A2, luciferin-ME demethylation, luminescence; series mostly up to 57 µM
Procedure, shortened: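 Read-out is luminescence from luciferin produced by CYP1A2 demethylation of Luciferin-ME (100uM, at Km). Detection reagent stopped the 60 min NADPH-dependent reaction; signals were normalized to 57 uM furafylline.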

[4] = NFAT Signaling Pathway (AID 444); settings: Jurkat NFAT-bla M1, carbachol, beta-lactamase ratio, 5 h; at 7.69 µM (top of the series) unless noted;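 also: carbachol stimulus at about its EC50 of 1 µM final; % is scaled to controls: 0 for no effect and ±100 for the full control effect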
Procedure, shortened: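 Jurkat cells carrying an NFAT-driven β-lactamase reporter and co-transfected muscarinic M1 receptor were treated with compound plus carbachol (1 uM final, an EC50 level) for 5 h at 37 °C. CCF4 loading followed for 1 h at RT; 460/530 nm ratio gave %activity.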

[5] = Stat Signaling Pathway (AID 446); settings: ME-180 (cervical carcinoma) SIE beta-lactamase reporter, IL-6 stimulated, 5 h; at 7.69 µM (top of the series) unless noted;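 also: ME-180 cervical cancer cells given 40 pM IL-6 alongside compound; SIE-controlled beta-lactamase reporter measured as 460/530 nm FRET emission ratio; % is scaled to controls: 0 for no effect and ±100 for the full control effect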
Procedure, shortened: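 Compound effects on IL-6-induced STAT reporter activity were measured in ME-180 cells. After overnight culture, cells were co-treated with 40 pM IL-6 for 5 hrs before beta-lactamase substrate loading at room temperature.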

[6] = biological target: Glucocorticoid receptor (Homo sapiens) (UniProt P04150); assay: GR-EFC Redistribution (AID 451; calls by dose curve; also: potency is read from the fitted curve at half-maximal effect); settings: CHO-K1 GR-EFC translocation, beta-gal luminescence, 2 h
Procedure, shortened: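 CHO-K1 cells stably expressing nuclear-localized β-gal enzyme acceptor and GR fused C-terminally to the enzyme donor fragment; ligand-driven nuclear translocation restores β-gal by complementation. Compounds titrated up to 46 uM final, 2 h at 37 °C; luminescence read.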

[7] = biological target: Mitogen-activated protein kinase 10 (Mus musculus) (UniProt Q61831); assay: JNK3 AlphaScreen Assay (AID 530); settings: JNK3 lysate, c-Jun phosphorylation; series mostly up to 57.1 µM;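 also: kinase came from lysate of stimulated human HepG2 cells; signal reports phosphorylation of biotinylated GST-cJun 1-79 at Ser73 with 10 µM ATP; % is scaled to controls: 0 for no effect and ±100 for the full control effect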
Procedure, shortened: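 Biotinylated GST-cJun(1-79) served as substrate for JNK3 in HepG2 lysates stimulated with IL-1beta and TNF-alpha. ATP was 10 uM final, pH 7.6. Ser73 phosphorylation was quantified by AlphaScreen (680 nm excitation).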

[8] = biological target: 3',5'-cyclic-AMP phosphodiesterase 4B (Homo sapiens) (UniProt Q07343); assay: qHTS Assay for Inhibitors of PDE-IV (AID 607; active = well fitted activation curve with a large enough effect in the main read-out, with a control signal flat, not every such curve was filed as active; also: % of control where 0% means no effect); settings: HEK293 ACTOne CNG channel cells, membrane potential fluorescence; series mostly up to 22.9 µM
Procedure, shortened: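 ACTOne HEK293 cells carry a modified cAMP-gated CNG channel and express endogenous PDE4; plated 1000 cells/well, compounds up to 22.9 uM final. Membrane-potential dye fluorescence (ex 535/em 590) was read; parental cells received 10 uM forskolin + 100 uM RO 20-1724.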

[9] = biological target: Cytochrome P450 3A4 (Homo sapiens) (UniProt P08684); assay: qHTS Assay for Activators of Cytochrome P450 3A4 (AID 885; active = well fitted curve in the direction sought with a large enough effect; an effect the other way counts as inactive or inconclusive; also: nearly all actives have a fitted effect of over 65% in size; also: potency is read from the fitted curve at half-maximal effect); settings: recombinant CYP3A4, Luciferin-PPXE luminescence, 60 min; series mostly up to 57.1 µM
Procedure, shortened: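 CYP3A4 activity: Luciferin-PPXE O-dealkylation, 25uM substrate, 200mM KPO4, RT throughout. Read-out is luciferase luminescence; higher values reflect activation.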

[10] = Primary qHTS for small molecule stabilizers of the endoplasmic reticulum resident proteome: Secreted ER Calcium Modulated Protein (SERCaMP) assay (AID 1508630; active = well fitted curve in the direction sought with a large enough effect; an effect the other way counts as inactive or inconclusive; also: % is scaled to controls: 0 for no effect and ±100 for the full control effect); settings: SH-SY5Y GLuc-SERCaMP (Gaussia luciferase released on ER calcium loss) secretion, thapsigargin, luminescence; series mostly up to 38.4 µM
Procedure, shortened: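 The SH-SY5Y reporter protocol was run at 3 concentrations up to 38.3 uM (primary) or 11 concentrations (follow-up): 16 h compound, 100 nM thapsigargin for 4 h, then extracellular luciferase luminescence.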

[11] = biological target: Cytochrome P450 3A4 (Homo sapiens) (UniProt P08684); assay: qHTS Assay for Inhibitors and Substrates of Cytochrome P450 3A4 (AID 884; active = well fitted curve in the direction sought with a large enough effect; an effect the other way counts as inactive or inconclusive; also: % is scaled to controls: 0 for no effect and ±100 for the full control effect; nearly all actives have a fitted effect of over 50% in size); settings: recombinant CYP3A4, Luciferin-PPXE luminescence; series mostly up to 57.1 µM
Procedure, shortened: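 Luminescent readout of luciferin produced by CYP3A4 (20 nM) dealkylation of Luciferin-PPXE, 25 uM (its KM). NADPH-driven reaction ran 60 min at RT after 10 min compound preincubation; data scaled to 57 uM ketoconazole as 100% inhibition.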

[12] = biological target: Cytochrome P450 2C19 (Homo sapiens) (UniProt P33261); assay: qHTS Assay for Inhibitors and Substrates of Cytochrome P450 2C19 (AID 899; active = well fitted curve in the direction sought with a large enough effect; an effect the other way counts as inactive or inconclusive; also: potency is read from the fitted curve at half-maximal effect; nearly all actives have a fitted effect of over 60% in size); settings: recombinant CYP2C19, luciferin-H EGE luminescence; series mostly up to 57.1 µM
Procedure, shortened: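 In 50mM KPO4, the reaction held 5nM enzyme and KM-level (10uM) Luciferin-H EGE; it ran 60 min at 37C after NADPH regeneration and a 10 min compound preincubation. Luminescence values were scaled to 57uM ketoconazole as complete inhibition.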

[13] = Confirmation and Secondary Assay for Modulators of Hemoglobin Beta Chain Splicing at IVS2 654 locus (AID 910; active = well fitted curve in the direction sought with a large enough effect; an effect the other way counts as inactive or inconclusive;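 also: per-well total GFP intensity by laser scanning cytometry after 2-day treatment; % of control where 0% means no effect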); settings: HeLa EGFP-654 splicing reporter, GFP fluorescence, 48 h; series mostly up to 38.3 µM
Procedure, shortened: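 HeLa cells stably carrying EGFP interrupted by mutant beta-globin IVS2-654 intron (CMV-driven) were treated with compound for 2 days at 37C; corrected splicing was scored as total peak GFP intensity per well (488 nm excitation, 500-520 nm emission).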

[14] = Confirmation and Secondary Assay for Modulators of Hemoglobin Beta Chain Splicing at IVS2 705 locus (AID 930; active = well fitted curve in the direction sought with a large enough effect; an effect the other way counts as inactive or inconclusive;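 also: HeLa cells stably expressing the EGFP-705 splicing reporter; % of control where 0% means no effect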); settings: HeLa EGFP-705 splicing reporter, GFP fluorescence, 48 h; series mostly up to 38.3 µM
Procedure, shortened: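 Restored EGFP fluorescence after 2-day compound exposure reports splicing correction in IVS2-705 EGFP reporter HeLa cells; positive control was 500 nM splice-blocking PNA oligo. Signal measured as well total peak GFP intensity (488 nm excitation).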

[15] = biological target: Glucocorticoid receptor (Homo sapiens) (UniProt P04150); assay: GR-GFP Redistribution (AID 450;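 active = compounds whose dose series gives a full or clear partial fitted curve of increased nuclear translocation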; also: potency is read from the fitted curve at half-maximal effect); settings: U2OS GR-GFP nuclear translocation, laser cytometry, 2 h

Chain of 3',5'-cyclic-AMP phosphodiesterase 4B (Homo sapiens) (Q07343 whole entry, looked up): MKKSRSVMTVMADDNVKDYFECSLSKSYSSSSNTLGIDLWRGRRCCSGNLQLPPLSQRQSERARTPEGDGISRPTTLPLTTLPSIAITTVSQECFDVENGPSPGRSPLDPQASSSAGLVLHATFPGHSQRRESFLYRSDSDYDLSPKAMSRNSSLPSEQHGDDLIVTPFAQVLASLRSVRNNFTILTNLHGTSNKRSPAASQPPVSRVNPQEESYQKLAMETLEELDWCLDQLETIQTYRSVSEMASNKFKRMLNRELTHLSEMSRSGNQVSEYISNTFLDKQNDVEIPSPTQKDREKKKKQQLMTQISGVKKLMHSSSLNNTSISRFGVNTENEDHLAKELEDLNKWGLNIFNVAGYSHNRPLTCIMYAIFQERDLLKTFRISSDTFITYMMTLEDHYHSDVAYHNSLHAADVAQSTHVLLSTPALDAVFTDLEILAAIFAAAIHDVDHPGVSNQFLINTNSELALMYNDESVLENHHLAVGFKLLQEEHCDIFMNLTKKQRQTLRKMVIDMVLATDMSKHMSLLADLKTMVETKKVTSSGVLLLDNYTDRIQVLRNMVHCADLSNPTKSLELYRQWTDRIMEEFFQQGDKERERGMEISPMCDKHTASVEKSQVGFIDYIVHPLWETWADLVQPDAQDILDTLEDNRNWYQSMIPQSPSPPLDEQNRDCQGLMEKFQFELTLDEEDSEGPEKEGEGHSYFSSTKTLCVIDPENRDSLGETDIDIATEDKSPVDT
Chain of Lysosomal acid glucosylceramidase (Homo sapiens) (P04062 whole entry, looked up): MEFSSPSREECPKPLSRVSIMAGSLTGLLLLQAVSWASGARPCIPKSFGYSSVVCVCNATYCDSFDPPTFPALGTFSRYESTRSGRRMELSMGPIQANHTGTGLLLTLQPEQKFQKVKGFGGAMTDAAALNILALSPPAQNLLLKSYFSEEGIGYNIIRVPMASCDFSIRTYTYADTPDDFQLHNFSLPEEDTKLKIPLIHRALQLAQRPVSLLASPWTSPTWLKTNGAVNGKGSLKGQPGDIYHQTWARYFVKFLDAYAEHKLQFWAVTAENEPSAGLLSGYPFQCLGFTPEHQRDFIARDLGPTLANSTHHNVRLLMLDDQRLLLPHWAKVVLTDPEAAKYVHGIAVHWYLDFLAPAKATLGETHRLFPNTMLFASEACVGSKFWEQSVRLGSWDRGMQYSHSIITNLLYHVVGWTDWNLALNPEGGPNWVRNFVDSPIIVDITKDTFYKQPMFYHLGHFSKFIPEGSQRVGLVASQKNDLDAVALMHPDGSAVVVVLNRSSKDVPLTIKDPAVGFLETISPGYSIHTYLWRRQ
Chain of Cytochrome P450 3A4 (Homo sapiens) (P08684 whole entry, looked up): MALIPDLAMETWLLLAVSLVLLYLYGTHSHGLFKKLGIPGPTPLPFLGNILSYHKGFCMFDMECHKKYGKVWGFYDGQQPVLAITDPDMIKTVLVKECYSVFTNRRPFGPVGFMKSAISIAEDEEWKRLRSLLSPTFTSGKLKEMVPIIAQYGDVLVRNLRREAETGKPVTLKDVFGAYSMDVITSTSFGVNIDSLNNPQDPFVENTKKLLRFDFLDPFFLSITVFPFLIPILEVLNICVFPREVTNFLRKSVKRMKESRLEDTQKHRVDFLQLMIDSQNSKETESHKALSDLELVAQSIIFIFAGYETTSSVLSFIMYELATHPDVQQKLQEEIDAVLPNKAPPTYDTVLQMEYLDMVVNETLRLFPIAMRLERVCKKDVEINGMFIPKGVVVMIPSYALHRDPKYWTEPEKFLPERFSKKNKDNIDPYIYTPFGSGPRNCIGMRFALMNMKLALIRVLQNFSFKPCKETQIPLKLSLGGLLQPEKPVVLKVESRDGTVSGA
Chain of Cytochrome P450 1A2 (Homo sapiens) (P05177 whole entry, looked up): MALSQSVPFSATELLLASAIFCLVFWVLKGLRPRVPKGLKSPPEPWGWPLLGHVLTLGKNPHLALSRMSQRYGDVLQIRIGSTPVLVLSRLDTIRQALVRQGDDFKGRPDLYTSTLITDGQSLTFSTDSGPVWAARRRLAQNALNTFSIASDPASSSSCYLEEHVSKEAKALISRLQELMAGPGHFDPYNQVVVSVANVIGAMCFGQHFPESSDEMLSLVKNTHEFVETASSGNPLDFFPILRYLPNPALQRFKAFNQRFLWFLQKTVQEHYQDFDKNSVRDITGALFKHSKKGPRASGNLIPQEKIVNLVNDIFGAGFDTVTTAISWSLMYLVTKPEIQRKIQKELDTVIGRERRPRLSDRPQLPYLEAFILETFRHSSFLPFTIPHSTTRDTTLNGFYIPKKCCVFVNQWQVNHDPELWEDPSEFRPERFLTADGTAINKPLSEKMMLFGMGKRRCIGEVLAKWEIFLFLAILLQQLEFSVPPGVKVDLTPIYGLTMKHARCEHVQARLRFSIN
Chain of Glucocorticoid receptor (Homo sapiens) (P04150 whole entry, looked up, the tested form may be a part): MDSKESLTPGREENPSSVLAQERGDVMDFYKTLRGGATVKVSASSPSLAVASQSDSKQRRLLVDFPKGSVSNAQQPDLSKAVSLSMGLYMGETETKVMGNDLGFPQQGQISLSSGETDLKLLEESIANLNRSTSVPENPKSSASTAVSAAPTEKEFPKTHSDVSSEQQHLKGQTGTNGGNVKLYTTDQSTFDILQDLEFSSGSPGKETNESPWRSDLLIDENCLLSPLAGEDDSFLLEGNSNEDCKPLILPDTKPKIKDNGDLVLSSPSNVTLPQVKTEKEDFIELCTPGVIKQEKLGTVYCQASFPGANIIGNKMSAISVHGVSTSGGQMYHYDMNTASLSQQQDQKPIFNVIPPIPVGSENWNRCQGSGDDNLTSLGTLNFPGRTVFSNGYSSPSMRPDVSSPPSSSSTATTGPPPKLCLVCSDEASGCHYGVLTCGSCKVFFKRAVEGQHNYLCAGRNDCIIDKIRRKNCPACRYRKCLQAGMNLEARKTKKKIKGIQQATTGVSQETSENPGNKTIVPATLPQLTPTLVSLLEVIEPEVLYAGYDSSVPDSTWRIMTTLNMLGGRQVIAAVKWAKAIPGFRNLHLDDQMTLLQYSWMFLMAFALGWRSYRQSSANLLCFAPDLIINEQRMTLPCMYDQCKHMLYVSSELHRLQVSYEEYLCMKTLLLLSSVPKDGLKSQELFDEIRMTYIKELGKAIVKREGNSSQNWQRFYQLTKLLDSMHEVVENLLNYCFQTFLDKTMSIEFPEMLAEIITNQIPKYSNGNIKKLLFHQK
Chain of Cytochrome P450 2C19 (Homo sapiens) (P33261 whole entry, looked up): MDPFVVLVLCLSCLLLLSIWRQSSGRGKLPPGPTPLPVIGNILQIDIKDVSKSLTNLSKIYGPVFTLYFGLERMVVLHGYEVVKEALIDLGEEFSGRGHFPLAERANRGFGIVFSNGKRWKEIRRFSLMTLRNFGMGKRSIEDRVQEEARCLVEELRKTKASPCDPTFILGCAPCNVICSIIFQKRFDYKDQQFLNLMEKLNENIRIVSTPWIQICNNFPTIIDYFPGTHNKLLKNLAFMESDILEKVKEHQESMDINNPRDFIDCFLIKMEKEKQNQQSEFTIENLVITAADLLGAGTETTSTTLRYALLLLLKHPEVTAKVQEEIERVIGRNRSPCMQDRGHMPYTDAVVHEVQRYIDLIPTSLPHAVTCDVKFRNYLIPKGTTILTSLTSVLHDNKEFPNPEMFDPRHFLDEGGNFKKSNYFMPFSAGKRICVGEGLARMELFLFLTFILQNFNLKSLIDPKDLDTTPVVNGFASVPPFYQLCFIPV

COc1ccc(NC(=O)N2CCCC3(CCN(C(=O)c4ccco4)CC3)C2)cc1
Potency [1]: > 11.4 µM
activity change, negative = inhibition [2]: -17.6%
Potency [3]: inactive
activity change, negative = inhibition [4]: 7.9%
activity, negative = inhibition [5]: -11.8%
Potency [6]: > 46 µM
Potency [7]: inactive
Potency [8]: inactive
Potency [9]: inactive
outcome [10]: inactive

O=C(c1cccc(F)c1)N1CCC2(CC1)CCN(c1ncccn1)CC2
Potency [1]: > 11.4 µM
activity change, negative = inhibition [2]: -6.18%
Potency [3]: 10 µM (active)
activity change, negative = inhibition [4]: 2.49%
activity, negative = inhibition [5]: -11.5%
Potency [6]: > 46 µM
Potency [7]: inactive
Potency [8]: inactive
Potency [11]: inactive
Potency [9]: 7.94 µM (active)
outcome [10]: inactive

O=C(Nc1ccccc1)N1CCCC2(CCN(C(=O)c3cnccn3)CC2)C1
Potency [1]: > 11.4 µM
activity change, negative = inhibition [2]: 4.4%
Potency [3]: inactive
activity change, negative = inhibition [4]: 15.7%
activity, negative = inhibition [5]: 2.67%
Potency [6]: > 46 µM
Potency [7]: inactive
Potency [8]: inactive
Potency [9]: inactive
outcome [10]: inactive

CS(=O)(=O)N1CCC2(CC1)CN(c1ncccn1)C2
Potency [1]: > 11.4 µM
activity change, negative = inhibition [2]: -16%
Potency [3]: inactive
activity change, negative = inhibition [4]: -5.62%
activity, negative = inhibition [5]: 6.56%
Potency [6]: > 46 µM
Potency [7]: inactive
Potency [8]: inactive
Potency [9]: inactive
outcome [10]: inactive

O=C(c1cnccn1)N1CCC2(CC1)CCN(c1ncccn1)CC2
Potency [1]: > 11.4 µM
activity change, negative = inhibition [2]: -5.54%
Potency [3]: inactive
activity change, negative = inhibition [4]: 6.93%
activity, negative = inhibition [5]: -9.82%
Potency [6]: > 46 µM
Potency [7]: inactive
Potency [8]: inactive
Potency [11]: inactive
Potency [9]: 7.94 µM (active)
outcome [10]: inactive

O=S(=O)(c1ccccc1)N1CCC2(CCCN(c3cccc(-c4ccccc4)c3)C2)CC1
Potency [1]: > 11.4 µM
activity change, negative = inhibition [2]: 7.43%
Potency [3]: inactive
activity change, negative = inhibition [4]: -13.9%
activity, negative = inhibition [5]: -0.269%
Potency [6]: > 46 µM
Potency [7]: inactive
Potency [8]: inactive
Potency [9]: inactive
outcome [10]: inactive

COC(=O)N1CCC2(CC1)CCN(c1ncccn1)CC2
Potency [1]: > 11.4 µM
activity change, negative = inhibition [2]: 3.11%
Potency [3]: inactive
activity change, negative = inhibition [4]: -23.4%
activity, negative = inhibition [5]: -4.92%
Potency [6]: > 46 µM
Potency [7]: inactive
Potency [8]: inactive
Potency [11]: inactive
Potency [9]: 15.8 µM (active)
outcome [10]: inactive

CC(C)NC(=O)N1CCCC2(CCN(C(=O)c3csnn3)CC2)C1
Potency [1]: > 11.4 µM
activity change, negative = inhibition [2]: 3.46%
Potency [3]: inactive
activity change, negative = inhibition [4]: -7.86%
activity, negative = inhibition [5]: 2.78%
Potency [6]: > 46 µM
Potency [7]: inactive
Potency [8]: inactive
Potency [9]: inactive
outcome [10]: inactive

COc1ccc(NC(=O)N2CC3(CCN(C(=O)c4ccncc4)CC3)C2)cc1
Potency [1]: > 11.4 µM
activity change, negative = inhibition [2]: 0.578%
Potency [3]: inactive
activity change, negative = inhibition [4]: 10.9%
activity, negative = inhibition [5]: 6.73%
Potency [6]: > 46 µM
Potency [7]: inactive
Potency [8]: inactive
Potency [9]: inactive
outcome [10]: inactive

O=C(c1cc(C(F)(F)F)cc(C(F)(F)F)c1)N1CCC2(CC1)CN(Cc1ccncc1)C2
Potency [1]: > 11.4 µM
activity change, negative = inhibition [2]: -12.2%
Potency [3]: 20 µM (active)
activity change, negative = inhibition [4]: -6.5%
activity, negative = inhibition [5]: 5.6%
Potency [6]: > 46 µM
Potency [7]: inactive
Potency [8]: inactive
Potency [9]: inactive
outcome [10]: inactive

O=S(=O)(c1ccccc1)N1CCC[C@@]2(CCN(c3cccc(-c4ccccc4)c3)C2)C1
Potency [1]: > 11.4 µM
activity change, negative = inhibition [2]: -23.9%
Potency [3]: 15.8 µM (active)
activity change, negative = inhibition [4]: -13.7%
activity, negative = inhibition [5]: -8.6%
Potency [6]: > 46 µM
Potency [7]: inactive
Potency [8]: inactive
Potency [9]: inactive
outcome [10]: inactive

O=C(Oc1ccccc1)N1CCC[C@@]2(CCN(c3ccccn3)C2)C1
Potency [1]: > 11.4 µM
activity change, negative = inhibition [2]: 7.28%
Potency [3]: 7.94 µM (active)
activity change, negative = inhibition [4]: -24.6%
activity, negative = inhibition [5]: 9.87%
Potency [6]: > 46 µM
Potency [7]: inactive
Potency [9]: inactive
Potency [12]: 5.01 µM (active)
outcome [10]: inactive

Cc1cccc(CNc2nc(-c3ccccc3CN(C)C)nc3ccccc23)c1
Potency [1]: > 11.4 µM
activity change, negative = inhibition [2]: 20.6%
Potency [3]: 3.16 µM (active)
activity change, negative = inhibition [4]: -22.2%
activity, negative = inhibition [5]: -0.581%
Potency [6]: > 46 µM
Potency [7]: inactive
Potency [9]: inactive
Potency [13]: inactive
outcome [14]: inactive
outcome [10]: inactive

Cc1nc2cnc(Oc3cccc(Cl)c3)nc2n(CCc2ccccc2)c1=O
Potency [1]: > 11.4 µM
activity change, negative = inhibition [2]: 2.12%
Potency [3]: 12.6 µM (active)
activity, negative = inhibition [5]: 18.7%
Potency [15]: > 9.22 µM
Potency [6]: > 46 µM
Potency [7]: inactive
outcome [10]: inactive
